From PubChem BioAssay AID772 (SRMLSC, 2007)
In all, about 3,300 compounds went through this assay and about 20 (0.6%) were called active. The sample holds actives, similar compounds and a random draw of the others, so the mix is not that of the screen.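 Rule for the calls: active = growth inhibition above 90%, meaning viable cell count cut by more than 90% versus vehicle controls; inactive = growth inhibition below 90%.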

Assay: HT29 colon tumor cell growth inhibition, primary screen, imaging, high content imaging, 72 h, CellTiter-Glo (AID 772);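 for condensed nuclei: condensed means nuclear area below control median minus 1.5 SD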
Conditions: HCS imaging cell count, at 10 µM, stronger effect = higher value; for condensed nuclei: measured here: percent cells with condensed nuclei
[1] = measured here: ATP CellTiter-Glo viability

Row | Compound | growth inhibition | growth inhibition [1] | condensed nuclei
1 | COc1cc2nc(N3CCN(C(=O)C4COc5ccccc5O4)CC3)nc(N)c2cc1OC (centres undefined) | 96% (active) | 83.5% | 21.8%
2 | COc1ccccc1C(=O)N1CCCC1(C#N)c1ccccc1 (centres undefined) | -76.6% (inactive) | -54.8% | 2.93%
3 | CCN(CC)CCN1C(=O)C(O)=C(C(=O)c2cccs2)C1c1ccccn1 (centres undefined) | -42% (inactive) | -45.7% | 3.64%
4 | CCOc1cccc(-c2nn3c(-c4ccco4)nnc3s2)c1 | 19.2% (inactive) | -9.06% | 6.05%
5 | CCN(CC)Cc1cc(C(C)=O)ccc1OCC(C)C | -17.7% (inactive) | -47.7% | 2.8%
6 | Cc1cc2c(c(=O)o1)C(CC(C)C)C(C#N)=C(N)O2 (centres undefined) | 18.4% (inactive) | -9.11% | 2.71%
7 | CC1(C)Cc2c(C#N)c(SCCOc3ccccc3)nc(N3CCOCC3)c2CO1 | -23.3% (inactive) | -59.6% | 0.88%
8 | COc1ccc(CSc2nnc3n(C)c(=O)c4c5c(sc4n23)CCCC5)cc1 | -75.3% (inactive) | -39.3% | 2.4%
9 | O=C(CN1C(=O)c2ccccc2S1(=O)=O)NCCSCc1ccco1 | 36.4% (inactive) | 6.94% | 3.38%
10 | CCN(CC)c1ccc2cc(C(=O)Nc3ccccn3)c(=O)oc2c1 | 12.7% (inactive) | -23.3% | 5.56%
11 | CCOc1ccc(C2C(C(=O)c3ccc(C)o3)=C(O)C(=O)N2CCN2CCOCC2)cc1OC (centres undefined) | -37.5% (inactive) | -33.6% | 4.84%
12 | Cc1ccccc1N1C(=O)CC(Sc2nnc(-c3ccccc3)o2)C1=O (centres undefined) | -77.9% (inactive) | -47.7% | 3.38%
13 | COc1cccc(-c2nc(NCCN3CCOCC3)c3ccccc3n2)c1O | 38% (inactive) | 86.2% | 23.4%
14 | Cc1ccc(N2C(=O)[C@@H]3[C@H](C2=O)C2CCCN2[C@@H]3C(=O)c2ccccc2)cc1 (some centres undefined) | 61.8% (inactive) | 9.87% | 4.55%
15 | CNc1nc(C)c(C#N)cc1C(C)=O | 82.9% (inactive) | 37.9% | 1.85%
16 | Cc1ccc(OCc2nnc(NC(=O)c3ccco3)s2)c(C)c1 | -8.86% (inactive) | -6.84% | 11.2%
17 | Cc1nn(C)cc1C1C2=C(CC(C)(C)CC2=O)OC2=C1C(=O)CC(C)(C)C2 | -19.8% (inactive) | -38.9% | 2.88%
18 | c1ccc(Cc2nnc3n2CCCCC3)cc1 | -43.5% (inactive) | -46.4% | 1.7%
19 | Cc1cccc(-n2ncc3c(NCc4ccco4)ncnc32)c1 | 88.8% (inactive) | 83.6% | 12.1%
20 | Cc1ccc(-n2c(=O)c3c4c(sc3n3c(C)nnc23)COC(C(C)C)C4)cc1 (centres undefined) | -38% (inactive) | -56.1% | 4.02%
21 | Cc1ccc2cc(CN(C(=O)c3ccco3)c3ccccc3C)c(=O)[nH]c2c1 | -61.6% (inactive) | -59.5% | 2.77%
22 | CC1(C)CC(=O)C(C=NCC(O)c2ccccc2)=C(O)C1 (centres undefined) | 1.15% (inactive) | -3.71% | 3.13%
23 | CCOc1ccc2nc(NC(NC(C)=O)(C(=O)OC)C(F)(F)F)sc2c1 (centres undefined) | -16.9% (inactive) | 18.6% | 3.93%
24 | O=C1C(=O)N(CCN2CCOCC2)C(c2ccccn2)/C1=C(/O)c1ccc(F)cc1 (centres undefined) | -59.2% (inactive) | -29.6% | 3.57%
25 | Fc1ccc(C2C3=C(Nc4ncnn42)c2ccccc2OC3c2ccncc2)cc1 (centres undefined) | 61.8% (inactive) | 20.5% | 17.7%

Row | Compound | growth inhibition | growth inhibition [1] | condensed nuclei
26 | Cc1ccc(OCC(=O)NCC(=O)n2nc(C)cc2C)cc1 | -54.1% (inactive) | -44.3% | 2.73%
27 | CC1CCN(c2oc(-c3ccccc3Cl)nc2C#N)CC1 | 39.9% (inactive) | -1.14% | 4.72%
28 | CO[C@H]1C[C@@H]2CC[C@@H](C)[C@@](O)(O2)C(=O)C(=O)N2CCCC[C@H]2C(=O)O[C@H]([C@H](C)C[C@@H]2CC[C@@H](O)[C@H](OC)C2)CC(=O)[C@H](C)C=C(C)[C@@H](O)[C@@H](OC)C(=O)[C@H](C)C[C@H](C)C=CC=CC=C1C | 19.1% (inactive) | -4.98% | 2.81%
29 | Cc1ccc(C2/C(=C(/O)c3cnn(-c4ccccc4)c3C)C(=O)C(=O)N2CCN2CCOCC2)o1 (centres undefined) | -41.7% (inactive) | -16.4% | 5.65%
30 | Cc1ccc(SCc2nnc(N)s2)cc1 | -4.01% (inactive) | 13.4% | 15.1%
31 | CCCSc1nc(C)c(CC(=O)O)c(=O)[nH]1 | -32.6% (inactive) | -21% | 3.23%
32 | CCCCC(=O)c1c(C)cc(C)[nH]c1=O | -16.9% (inactive) | -46.2% | 1.27%
33 | CCOC(=O)CC(=O)CSc1nc2c(cc1C#N)CCCCCC2 | -4.76% (inactive) | -61.7% | 6.69%
34 | CCCCCSc1nc(N2CCOCC2)c2c(c1C#N)CC(C)(C)OC2 | 69.6% (inactive) | 74.9% | 29.7%
35 | CC1(C(=O)CSc2n[nH]c(-c3ccccc3Cl)n2)CCC(=O)O1 (centres undefined) | -77.2% (inactive) | -34.5% | 2.66%
36 | CCOC(=O)C(Oc1ccc(=O)[nH]n1)C(C)=O (centres undefined) | -6.93% (inactive) | -59.3% | 3.6%
37 | Clc1ccccc1-c1nn2c(-c3ccccn3)nnc2s1 | -1.22% (inactive) | 21.5% | 15.7%
38 | COC(=O)C1C(=O)CC(C)(O)C(C(=O)OC)C1c1ccccc1F (centres undefined) | 19% (inactive) | -32.9% | 2.72%
39 | Cc1ccccc1C(=O)c1ccc2c(c1)n(C)c(=O)n2C | -2.53% (inactive) | -7.19% | 3.03%
40 | c1ccc(Cc2nn[nH]n2)cc1 | 14.9% (inactive) | -16.9% | 4.71%
41 | COc1ccc2[nH]c(C)c(C(=O)CN3CCN(C(=O)c4ccco4)CC3)c2c1 | -20.9% (inactive) | -49.5% | 3.46%
42 | Clc1cccc(-c2nn3c(-c4cccc(Cl)c4)nnc3s2)c1 | -66.5% (inactive) | -37.2% | 7.77%
43 | Cc1nc2sccn2c(=O)c1CCN1CCC(=C(c2ccc(F)cc2)c2ccc(F)cc2)CC1 | 93.1% (active) | 84.8% | 24.1%
44 | COC(=O)C1=C(C)N=C2SC(C)C(=O)N2C1c1ccc(C(=O)OC)cc1 (centres undefined) | -44.2% (inactive) | -32% | 6.05%
45 | CCOC(=O)c1sc(-n2[nH]c(C)cc2=O)nc1C | 14.3% (inactive) | -4.21% | 1.46%
46 | O=C1c2ccccc2C(=O)C1c1ccc2ccccc2n1 | 18.9% (inactive) | 7.1% | 4.03%
47 | CCOc1ccc(-c2nc(C#N)c(N3CCN(CC)CC3)o2)cc1 | 33.8% (inactive) | -1.72% | 5.03%
48 | CCN(CC)C(=O)C1CCN(c2ncnc3c2cnn3-c2ccc(C)cc2C)CC1 | 63.8% (inactive) | 64.7% | 6.87%
49 | COC(=O)/C=c1/s/c(=C(/C#N)C(=O)N2CCOCC2)n(-c2ccccc2)c1=O | -9.52% (inactive) | -73% | 5.81%
50 | N#CC(C(=O)NC1CCCCC1)c1nc2ccccc2nc1N1CCN(c2ccccc2F)CC1 (centres undefined) | -45.2% (inactive) | -45.5% | 1.44%

Row | Compound | growth inhibition | growth inhibition [1] | condensed nuclei
51 | N#Cc1nc(COc2ccc(Cl)cc2)oc1N1CCN(Cc2ccccc2)CC1 | 85.7% (inactive) | 70.5% | 7.69%
52 | Cc1ccc(-c2nnc(-c3cccc(Br)c3)o2)cc1 | 20.1% (inactive) | -5.25% | 0%
53 | COc1cc2c(C(=O)N3CCN(c4ccccc4)CC3)c(C)oc2cc1Br | -0.57% (inactive) | -11.3% | 5.92%
54 | CN(C)CC(O)COc1cccc(OCC(O)CN(C)C)c1 (centres undefined) | -49% (inactive) | -41% | 5.18%
55 | Cc1nc(NCCCO)c(C#N)c2c1COC(C)(C)C2 | 26.3% (inactive) | -0.61% | 5.86%
56 | Cc1ccc2[nH]c3c(N4CCN(Cc5ccccc5)CC4)ncnc3c2c1 | 50.9% (inactive) | 7.07% | 2.3%
57 | C=CCc1cccc(CNc2nc3ccccc3n2C(C)C)c1O | 95.1% (active) | 88.3% | 14.6%
58 | Cc1cc(=O)oc(C)c1C(=O)NCCC1=CCCCC1 | 26.9% (inactive) | 32.2% | 17.3%
59 | CCCCCC1CC(CC#CCN2CCOCC2)C(=O)O1 (centres undefined) | -6.01% (inactive) | -22.1% | 3.8%
60 | Cc1c(C(=O)O)sc(=S)n1-c1ccccc1 | 46.5% (inactive) | 9.56% | 3.47%
61 | Cc1cccc(OCC(=O)N2CCC(N3CCCCCC3)CC2)c1 | -20.3% (inactive) | -10.7% | 13.8%
62 | Cc1nn2c(-c3ccc(Cl)cc3)nnc2s1 | 0.82% (inactive) | -46.2% | 2%
63 | CCN(CC)CCOC(=O)c1c(C)n(C)c2ccc(OC)cc12 | -57.1% (inactive) | -23% | 3.82%
64 | Cc1cc(=O)oc(C)c1C(=O)NCCNC(=O)c1c(C)cc(=O)oc1C | 5.17% (inactive) | -5.21% | 2.08%
65 | CCOc1cccc(-c2nnc3sc(-c4ccco4)nn23)c1 | -51.8% (inactive) | -46.9% | 2.36%
66 | C=CCc1cccc(/C=N/n2cnnc2)c1O | 34.7% (inactive) | 20.1% | 13.3%
67 | COC(=O)C1=C(C)N=C2SC(C)C(=O)N2C1/C=C/c1ccccc1OC (centres undefined) | -57.1% (inactive) | -59.2% | 1.79%
68 | CCO/C(C)=N/n1c2nc3ccccc3nc2c2c(=O)n(Cc3ccccc3Cl)c(C)nc21 | -20.7% (inactive) | -31% | 2.79%
69 | CC[N+](C)(CC)CCOC(=O)C(O)(c1ccccc1)C1CCCCC1 (centres undefined) | -74.7% (inactive) | -22.9% | 4.12%
70 | CCOC(=O)c1c(C)n(C)c2ccc(O)c(S(=O)(=O)c3ccccc3)c12 | 0.86% (inactive) | -12.9% | 2.84%
71 | Cn1c(Cl)nc2c1c(=O)n(Cc1cccc(Br)c1)c(=O)n2C | 58.3% (inactive) | 38% | 20.4%
72 | N#Cc1nc(COc2ccc(Br)cc2)oc1N1CCCC1 | 31.9% (inactive) | -4.22% | 13.2%
73 | c1ccc(CN2CCN(c3ncnc4c3[nH]c3ccccc34)CC2)cc1 | 93.4% (active) | 88.4% | 27.8%
